The supplement of paper PMC12494721
Where a name gives a salt, the structure may show the parent alone.

Experiments:
Conditions in all cases: incubation time: 27 h, anaerobic, 37 °C;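 for the amine columns active = adjusted P below 0.05 in both replicates with a change the same way and a mean fold change under 0.8 or over 1.25; inactive = the rest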
[1] = tested on: Clostridium sporogenes DSM 1664; assay: growth (OD595) fold change vs plate DMSO controls (fold change (ratio)); higher = more growth
Procedure, shortened: (§1)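 The 96-well mGAM cultures had been kept anaerobic for 27 h at 37 °C before being shaken and read at 595 nm. Blank subtraction, compound background correction with 20 µM compound solutions in water, and a calibration factor of 5 turned the readings into OD. Growth is given as the fold change versus the median of plate DMSO controls. Fold changes above 1.5 were set to NA, and the values are means of 2 biological replicates.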

Escherichia coli IAI1 [2] = assay: as above
Procedure, shortened: as §1

[3] = tested on: Klebsiella aerogenes DSM 30053; assay: as above
Procedure, shortened: as §1

[4] = tested on: Ruminococcus gnavus DSM 108212; assay: as above
Procedure, shortened: as §1

[5] = tested on: Klebsiella aerogenes DSM 30053; assay: fold change of Histamine concentration vs plate DMSO controls (fold change (ratio)); higher = more amine produced, active = hit call of the paper (significant change in both replicates, either direction)
Procedure, shortened: (§2)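 Each value is the fold change relative to DMSO-only wells on the same plate. Four gut bacterial strains were grown anaerobically in mGAM at 37 °C for 27 h in 80 µL wells, starting at OD 0.1 before a 1:1 dilution, with compounds at 20 µM final (sweeteners 50 µM). Whole cultures were extracted with cold acetonitrile/methanol containing 0.1% formic acid, centrifuged, and amines were quantified by LC–triple-quadrupole MS (dynamic MRM) against external calibration curves with within-batch drift correction. Values are means of 2 biological replicates.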

[6] = tested on: Clostridium sporogenes DSM 1664; assay: fold change of Tryptamine concentration vs plate DMSO controls (fold change (ratio)); higher = more amine produced, active = hit call of the paper (significant change in both replicates, either direction)
Procedure, shortened: as §2

[7] = tested on: Ruminococcus gnavus DSM 108212; assay: as above
Procedure, shortened: as §2

Escherichia coli IAI1 [8] = assay: fold change of Putrescine concentration vs plate DMSO controls (fold change (ratio)); higher = more amine produced, active = hit call of the paper (significant change in both replicates, either direction)
Procedure, shortened: as §2

[9] = tested on: Klebsiella aerogenes DSM 30053; assay: as above
Procedure, shortened: as §2

Escherichia coli IAI1 [10] = assay: fold change of Cadaverine concentration vs plate DMSO controls (fold change (ratio)); higher = more amine produced, active = hit call of the paper (significant change in both replicates, either direction)
Procedure, shortened: as §2

[11] = tested on: Klebsiella aerogenes DSM 30053; assay: as above
Procedure, shortened: as §2

[12] = tested on: Ruminococcus gnavus DSM 108212; assay: fold change of 2-Phenylethylamine concentration vs plate DMSO controls (fold change (ratio)); higher = more amine produced, active = hit call of the paper (significant change in both replicates, either direction)
Procedure, shortened: as §2

| SMILES | growth [1] | growth (Escherichia coli IAI1 [2]) | growth [3] | growth [4] | fold change of Histamine concentration [5] | fold change of Tryptamine concentration [6] | fold change of Tryptamine concentration [7] | fold change of Putrescine concentration (Escherichia coli IAI1 [8]) | fold change of Putrescine concentration [9] | fold change of Cadaverine concentration (Escherichia coli IAI1 [10]) | fold change of Cadaverine concentration [11] | fold change of 2-Phenylethylamine concentration [12] |
| --- | --- | --- | --- | --- | --- | --- | --- | --- | --- | --- | --- | --- |
| O=C(N[C@H](CO)[C@H](O)c1ccc([N+](=O)[O-])cc1)C(Cl)Cl [Chloramphenicol] (20 µM) | 1.25 | 0.0503 | 0.0799 | 1.08 | 0.0535 (active) | 0.64 (inactive) | 0.168 (active) | 0.245 (active) | 0.512 (active) | 0.0844 (active) | 0.383 (active) | 0.182 (active) |
| CC1=C(C(=O)O)N2C(=O)[C@@H](NC(=O)[C@H](N)C3=CCC=CC3)[C@H]2SC1 [Cephradine monohydrate] (20 µM) | 1.11 | 1.04 | 1.02 | 1.07 | 0.968 (inactive) | 1.04 (inactive) | 1 (inactive) | 1.05 (inactive) | 1 (inactive) | 0.921 (inactive) | 0.988 (inactive) | 0.994 (inactive) |
| Oc1c(I)cc(Cl)c2cccnc12 [Clioquinol] (20 µM) | 0.876 | 0.817 | 0.978 | 0.671 | 1.03 (inactive) | 0.976 (inactive) | 0.628 (active) | 0.906 (inactive) | 1.01 (inactive) | 1.09 (inactive) | 0.991 (inactive) | 0.809 (inactive) |
| CCN(CC)C(=O)c1ccc(O)c(OC)c1 [Ethamivan] (20 µM) | 1.12 | 1.02 | 1.05 | 0.873 | 0.973 (inactive) | 1.02 (inactive) | 1.04 (inactive) | 1.02 (inactive) | 1.02 (inactive) | 1.01 (inactive) | 1.01 (inactive) | 1.05 (inactive) |
| N#Cc1cc(NC(=O)C(=O)O)c(Cl)c(NC(=O)C(=O)O)c1 [Lodoxamide] (20 µM) | 1.02 | 1.15 | 1.01 | 1.12 | 0.985 (inactive) | 1.05 (inactive) | 0.986 (inactive) | 1.17 (inactive) | 1.01 (inactive) | 0.977 (inactive) | 0.997 (inactive) | 0.934 (inactive) |
| NS(=O)(=O)c1cc(Cl)c(Cl)c(S(N)(=O)=O)c1 [Dichlorphenamide] (20 µM) | 0.963 | 0.998 | 1.2 | 0.536 | 0.902 (inactive) | 0.966 (inactive) | 0.572 (inactive) | 1.06 (inactive) | 1.01 (inactive) | 0.995 (inactive) | 1.03 (inactive) | 0.54 (inactive) |
| COC(=O)C1=C(C)NC(C)=C(C(=O)OCCN2CCN(C(c3ccccc3)c3ccccc3)CC2)C1c1cccc([N+](=O)[O-])c1 (stereo not drawn) [Manidipine Dihydrochloride] (20 µM) | 0.816 | 1.01 | 1 | 0.934 | 1 (inactive) | 0.799 (inactive) | 0.848 (inactive) | 0.983 (inactive) | 1 (inactive) | 1.01 (inactive) | 0.997 (inactive) | 0.9 (inactive) |
| CCCCc1oc2ccccc2c1C(=O)c1cc(I)c(OCCN(CC)CC)c(I)c1 [Amiodarone hydrochloride] (20 µM) | 1.17 | 1.02 | 0.991 | 0.65 | 1.06 (inactive) | 1.1 (inactive) | 0.75 (active) | 0.96 (inactive) | 1.02 (inactive) | 1.04 (inactive) | 0.985 (inactive) | 0.89 (inactive) |
| N[C@H](Cc1ccccc1)C(=O)O [D-phenylalanine] (20 µM) | 1.13 | 1.02 | 0.991 | 0.917 | 0.946 (inactive) | 1.1 (inactive) | 0.973 (inactive) | 1.06 (inactive) | 1.02 (inactive) | 0.961 (inactive) | 1.01 (inactive) | 0.968 (inactive) |
| CO/N=C(\C(=O)N[C@@H]1C(=O)N2C(C(=O)O)=C(COC(N)=O)CS[C@H]12)c1ccco1 [Cefuroxime sodium salt] (20 µM) | 0 | 0.0568 | 0.796 | 0.229 | 1.1 (inactive) | 0.031 (active) | 0.0602 (active) | 0.84 (inactive) | 1.03 (inactive) | 1.98 (active) | 1.07 (inactive) | 0.0618 (active) |
| Cc1[nH]cnc1CN1CCc2c(c3ccccc3n2C)C1=O [Alosetron hydrochloride] (20 µM) | 1.17 | 0.97 | 1.02 | 1.13 | 0.979 (inactive) | 1.04 (inactive) | 0.996 (inactive) | 0.971 (inactive) | 1.02 (inactive) | 0.945 (inactive) | 1.01 (inactive) | 0.975 (inactive) |
| C[C@]12C=CC(=O)C=C1CC[C@@H]1[C@@H]2C(=O)C[C@@]2(C)[C@H]1CC[C@]2(O)C(=O)CO [Prednisone] (20 µM) | 1.04 | 1.05 | 1.08 | 1.1 | 0.861 (inactive) | 1.04 (inactive) | 1.04 (inactive) | 1.07 (inactive) | 0.941 (inactive) | 1.08 (inactive) | 1.02 (inactive) | 1.02 (inactive) |
| CC=CC(=O)N(CC)c1ccccc1C [Crotamiton] (20 µM) | 0.871 | 1.05 | 1.01 | 1.07 | 1.06 (inactive) | 1.01 (inactive) | 1.07 (inactive) | 1.02 (inactive) | 1.01 (inactive) | 0.967 (inactive) | 1.01 (inactive) | 1.12 (inactive) |
| COc1nc(C)nc(Cl)c1NC1=NCCN1 [Moxonidine] (20 µM) | 1.05 | 0.991 | 0.981 | 1.01 | 1.07 (inactive) | 1 (inactive) | 1.04 (inactive) | 1 (inactive) | 1.01 (inactive) | 1.01 (inactive) | 0.991 (inactive) | 1.07 (inactive) |
| CN1CCC[C@@H]1Cc1c[nH]c2ccc(CCS(=O)(=O)c3ccccc3)cc12 [Eletriptan] (20 µM) | 0.866 | 1.04 | 0.965 | 0.979 | 1.05 (inactive) | 1.05 (inactive) | 1.02 (inactive) | 1.08 (inactive) | 0.973 (inactive) | 0.955 (inactive) | 0.994 (inactive) | 1.05 (inactive) |
| COc1ccc(-c2ccc3cc(C(=O)O)ccc3c2)cc1C12CC3CC(CC(C3)C1)C2 [Adapalene] (20 µM) | 0.829 | 1 | 1.04 | 1.18 | 1.02 (inactive) | 0.96 (inactive) | 1.04 (inactive) | 1.02 (inactive) | 1 (inactive) | 1.02 (inactive) | 0.994 (inactive) | 1.06 (inactive) |
| CC1(C)S[C@@H]2[C@H](NC(=O)[C@H](N)c3ccccc3)C(=O)N2[C@H]1C(=O)O [Ampicillin trihydrate] (20 µM) | 0 | 0.431 | 0.91 | 0 | 0.914 (inactive) | 0.01 (active) | 0.0662 (active) | 2.31 (active) | 1.03 (inactive) | 2.29 (active) | 1.06 (inactive) | 0.0431 (active) |
| CCN(CC)CC#CCOC(=O)C(O)(c1ccccc1)C1CCCCC1 (stereo not drawn) [Oxybutynin chloride] (20 µM) | 1.01 | 0.971 | 1 | 0.917 | 1.01 (inactive) | 1.01 (inactive) | 0.977 (inactive) | 1.01 (inactive) | 1.02 (inactive) | 0.909 (inactive) | 1.01 (inactive) | 1.01 (inactive) |
| CC1(C)S[C@@H]2[C@H](NC(=O)[C@H](N)c3ccc(O)cc3)C(=O)N2[C@H]1C(=O)O [Amoxicillin] (20 µM) | 0 | 0.796 | 0.828 | 0.198 | 1.1 (inactive) | 0.0237 (active) | 0.0355 (active) | 3.1 (active) | 1.05 (inactive) | 1.41 (inactive) | 1.06 (inactive) | 0.0375 (active) |
| CCCCNc1ccc(C(=O)OCCN(C)C)cc1 [Tetracaine hydrochloride] (20 µM) | 1.06 | 1.02 | 0.968 | 0.907 | 1.08 (inactive) | 1.04 (inactive) | 1.07 (inactive) | 0.956 (inactive) | 1.04 (inactive) | 0.983 (inactive) | 0.991 (inactive) | 1.05 (inactive) |
| CC#CCn1c(N2CCC[C@@H](N)C2)nc2c1c(=O)n(Cc1nc(C)c3ccccc3n1)c(=O)n2C [Linagliptin] (20 µM) | 1.01 | 1.03 | 0.993 | 0.856 | 1.08 (inactive) | 1.07 (inactive) | 1.02 (inactive) | 1.01 (inactive) | 1.02 (inactive) | 0.983 (inactive) | 0.996 (inactive) | 0.997 (inactive) |
| O=C(O)CCCC[C@@H]1SC[C@@H]2NC(=O)N[C@@H]21 [Biotin] (20 µM) | 1.02 | 0.975 | 0.981 | 1.12 | 1.02 (inactive) | 0.954 (inactive) | 1.03 (inactive) | 0.982 (inactive) | 1.02 (inactive) | 1.01 (inactive) | 0.997 (inactive) | 1.06 (inactive) |
| CC(=O)[C@H]1CC[C@H]2[C@@H]3CC=C4C[C@@H](O)CC[C@]4(C)[C@H]3CC[C@]12C [Pregnenolone] (20 µM) | 1.1 | 1.07 | 1 | 0.993 | 1.06 (inactive) | 1.04 (inactive) | 0.998 (inactive) | 1.03 (inactive) | 1.02 (inactive) | 0.968 (inactive) | 0.994 (inactive) | 1 (inactive) |
| CN(C)C/C=C(/c1ccc(Br)cc1)c1cccnc1 [Zimelidine dihydrochloride monohydrate] (20 µM) | 0.928 | 0.997 | 0.991 | 1.03 | 1.01 (inactive) | 1.03 (inactive) | 0.987 (inactive) | 0.804 (inactive) | 0.993 (inactive) | 1.49 (active) | 0.978 (inactive) | 1.04 (inactive) |
